# Measured values reported in PMC5540273 (PLoS ONE, 2017).
# Experiments:
# Details in all cases: concentration: 1 μM, replicates: in singlicate; n = 1
# [1] = tested on: EIF2AK1
# [2] = tested on: EPHA1
# [3] = tested on: EPHA2
# [4] = tested on: EPHA3
# [5] = tested on: EPHA4
# [6] = tested on: EPHA5
# [7] = tested on: EPHA6
# [8] = tested on: EPHA7
# [9] = tested on: EPHA8
# [10] = tested on: EPHB1
# [11] = tested on: EPHB2
# [12] = tested on: EPHB3
# [13] = tested on: EPHB4
# [14] = tested on: EPHB6
# [15] = tested on: ERBB2
# [16] = tested on: ERBB3
# [17] = tested on: ERBB4
# [18] = tested on: T1, ERK1
# T1 construct: gene MAPK3
# [19] = tested on: T2, ERK2
# T2 construct: gene MAPK1
# [20] = tested on: T3, ERK3
# T3 construct: gene MAPK6
# 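Further: KINOMEscan kinase panel screen.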
SMILES,%Inh [1] [%],%Inh [2] [%],%Inh [3] [%],%Inh [4] [%],%Inh [5] [%],%Inh [6] [%],%Inh [7] [%],%Inh [8] [%],%Inh [9] [%],%Inh [10] [%],%Inh [11] [%],%Inh [12] [%],%Inh [13] [%],%Inh [14] [%],%Inh [15] [%],%Inh [16] [%],%Inh [17] [%],%Inh [18] [%],%Inh [19] [%],%Inh [20] [%]
CS(=O)(=O)CCNCc1nc(-c2ccc3ncnc(Nc4ccc(OCc5cccc(F)c5)c(Cl)c4)c3c2)cs1.Cl [GW583340],0,5,0,13,0,0,0,0,0,1,0,0,5,19,99.7,0,99.1,0,0,12
COc1ccc(Nc2nccc(N3CCC(NC(=O)Nc4ccc5c(c4)OCO5)C3)n2)cc1 (centres unmarked) [GSK1379745],0,8,0,0,11,0,19,7,20,4,0,24,29,47,28,28,0,3,12,14
O=C(Nc1ccccc1)Nc1ccc(Oc2ccc3nccn3n2)cc1,0,31,25,0,0,0,0,3,23,13,0,7,7,0,24,0,0,0,0,0
CCc1nc(-c2cccc(C)c2)c(-c2ccnc(NC(=O)c3ccccc3)c2)s1,15,0,0,4,32,28,45,12,15,14,4,36,37,100,46,2,34,0,40,4
Nc1nc(-c2ccc3c(N)n[nH]c3c2)cc(N2CCCCC2)n1 [GSK2228768],0,0,0,0,3,0,0,0,0,9,0,0,8,0,2,0,0,0,0,6
Nc1n[nH]c2nnc(-c3ccccc3)cc12 [SB-517389],13,9,4,0,14,0,0,8,15,9,80,10,22,0,7,0,0,0,0,16
Clc1cccc(-c2nc(Nc3ccncc3)c3ccccc3n2)c1 [GW873004],0,100,38,0,5,0,0,15,18,19,2,0,45,0,38,46,0,1,12,0
FC(F)(F)c1cc(Nc2nccc(-c3c(-c4ccc(Cl)cc4)nn4ncccc34)n2)ccc1Cl [GW829351],0,0,0,0,4,0,0,0,3,0,0,0,0,0,0,0,45,0,0,0
COC(=O)c1cccc(NC(=O)NCCNc2ccnc(Nc3ccc(F)cc3)n2)c1 [GSK1379883],0,5,32,0,7,0,20,3,9,4,0,21,6,4,14,15,28,0,11,0
Clc1ccc(-c2cc(-c3c[nH]nc3-c3ccccn3)ccn2)cc1 [GW681251],0,0,8,0,2,0,10,0,0,7,31,15,1,0,17,0,0,0,0,8
FC(F)(F)c1ccc(-c2cc(-c3c[nH]nc3-c3ccccn3)ccn2)cc1 [GW599550],100,2,0,13,0,0,0,5,9,30,0,0,8,37,38,16,0,15,0,0
Cl.c1ccc(Cn2ccc3cc(Nc4ncnc5ccccc45)ccc32)cc1 [GW275568],5,7,1,40,0,0,0,10,20,4,6,4,18,33,100,29,88,0,0,4
FC(F)(F)c1ccc(-c2nn3ncccc3c2-c2ccnc(Nc3cccc(C(F)(F)F)c3)n2)cc1 [GW828205],0,34,19,0,81,0,78,0,0,2,1,68,55,0,13,27,35,0,3,0
COC(=O)c1c(-c2ccccc2)c2cc(Cl)ccc2c(=O)n1Cc1ccc(S(C)(=O)=O)cc1,10,0,8,6,20,4,34,1,7,6,18,24,0,0,0,0,29,0,3,0
Cl.Cn1ccc(-c2cccc(Nc3ccnc4cc(-c5nccs5)ccc34)c2)n1 [GW525701],0,25,0,100,0,0,0,6,7,14,0,9,47,94.2,53,64,45,0,0,0
COc1cc2ncnc(Nc3ccc(OCc4ccccc4Br)c(Cl)c3)c2cc1OC.Cl [GI261590],0,8,14,0,3,15,7,4,17,12,5,22,31,26,96.5,29,100,0,16,0
Nc1nccc2scc(-c3ccc4c(c3)CCN4C(=O)Cc3cc(F)ccc3F)c12 [GSK2587663],0,11,17,0,12,0,25,6,20,7,10,34,27,59,14,0,46,3,0,4
Cc1ccc(O)cc1Nc1cc(C(F)(F)F)nc2ccc(-c3ccncc3)cc12 [GW630823],0,6,17,0,5,3,5,88,68,12,3,0,18,9,0,0,0,2,5,9
Cl.Cl.c1ccc(-c2cc3ccncc3cc2OC2CCNCC2)cc1 [GSK1122999],13,11,13,0,9,0,12,5,13,25,47,17,5,11,10,0,0,0,4,24
